PRMT1 inh: inhibitors of human PRMT1 | hit rate 1.3% among 370,000 | inhibition, % at 2.79 µM | recombinant PRMT1, activity-based probe fluorescence polarization | Q99873 | AID 652257;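 active = inhibition above about 21% made by adding two undisclosed values, limit read from the data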
rCAG RNA binder: binds r(CAG) RNA repeats; r(CAG) RNA repeat, TO-PRO-1 dye displacement fluorescence; inhibition, % at 3 µM; hit rate 1.3% among 370,000; AID 651821;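 active = inhibition above the plate cutoff, the mean of all test compounds on that plate plus 3 SD, cut at about 35% in these data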;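 also: 0% = DMSO alone and 100% = 100 µM mitoxantrone as full dye displacement; higher means more dye released from RNA so lower well fluorescence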
TLR4 MyD88 comp: inhibitors of human TLR4-MyD88 binding; AID 861; HeLa CL3-4 TLR4/MyD88 BLA complementation, FRET ratio; inhibition, % at 8.4 µM; hit rate 0.18% among 200,000; in the data active = inhibition above about 25%;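 also: 0% = vehicle and 100% = reference inhibitor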
Target sequence (O00206 whole entry, looked up): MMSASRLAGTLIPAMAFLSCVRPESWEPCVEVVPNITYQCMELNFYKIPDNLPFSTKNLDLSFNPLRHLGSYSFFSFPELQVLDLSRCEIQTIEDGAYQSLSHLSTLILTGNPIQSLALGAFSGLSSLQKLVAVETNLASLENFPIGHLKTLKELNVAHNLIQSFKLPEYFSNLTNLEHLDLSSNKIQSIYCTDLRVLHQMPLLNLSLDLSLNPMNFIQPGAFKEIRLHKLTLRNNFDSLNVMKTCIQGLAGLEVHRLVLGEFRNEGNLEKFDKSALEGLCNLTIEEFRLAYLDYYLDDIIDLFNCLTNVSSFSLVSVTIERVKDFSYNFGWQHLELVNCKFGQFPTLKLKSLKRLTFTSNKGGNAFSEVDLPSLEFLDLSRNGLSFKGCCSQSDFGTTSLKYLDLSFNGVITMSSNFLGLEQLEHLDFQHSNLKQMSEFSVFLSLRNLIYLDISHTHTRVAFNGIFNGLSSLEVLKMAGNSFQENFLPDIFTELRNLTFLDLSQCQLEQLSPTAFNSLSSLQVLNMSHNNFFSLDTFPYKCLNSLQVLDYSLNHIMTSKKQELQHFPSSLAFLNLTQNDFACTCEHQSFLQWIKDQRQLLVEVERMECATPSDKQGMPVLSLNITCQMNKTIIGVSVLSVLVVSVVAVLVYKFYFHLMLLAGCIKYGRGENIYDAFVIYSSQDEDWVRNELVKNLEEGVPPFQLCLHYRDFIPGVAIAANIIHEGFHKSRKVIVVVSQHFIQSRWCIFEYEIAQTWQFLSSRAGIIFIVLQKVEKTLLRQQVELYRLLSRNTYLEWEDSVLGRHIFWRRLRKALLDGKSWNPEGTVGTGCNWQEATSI
Target sequence (Q99836 whole entry, looked up): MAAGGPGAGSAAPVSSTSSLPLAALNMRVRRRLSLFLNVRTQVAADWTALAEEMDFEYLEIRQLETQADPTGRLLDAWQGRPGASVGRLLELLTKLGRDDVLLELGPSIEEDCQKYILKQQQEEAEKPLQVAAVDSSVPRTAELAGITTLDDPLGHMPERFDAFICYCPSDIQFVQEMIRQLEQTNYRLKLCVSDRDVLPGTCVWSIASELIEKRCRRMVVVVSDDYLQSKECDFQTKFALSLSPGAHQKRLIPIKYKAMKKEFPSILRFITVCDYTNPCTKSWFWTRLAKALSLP
TLR9-MyD88 block: blocks human TLR9 binding to MyD88; CHO BLA complementation TLR9-MyD88, CCF4 FRET ratio; hit rate 0.21% among 340,000; inhibition, % at 4.98 µM;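 active = inhibition above the mean over all tested compounds plus 3 SD, cut at about 21% in these data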;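 also: 0% = DMSO only wells and 100% = clavulanate BLA inhibitor control wells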
ABHD5 PLIN5 PPI: inhibitors of human ABHD5-perilipin-5 interaction | Q00G26+Q8WTS1 | Split G. princeps luciferase complementation, luminescence, 4 h | inhibition, % at 4 µM | hit rate 0.78% among 360,000 | AID 602281;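 active = inhibition above the mean inhibition across every tested compound plus 3 SD, cut at about 22% in these data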;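 also: 0% = DMSO only wells and the 100% control is not disclosed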
NOD2-RIPK2 inh: NOD2-RIPK2 protein interaction inhibition. AID 624267. CHO BLA complementation NOD2-RIPK2, CCF4 ratio. inhibition, % at 4.98 µM. O43353. hit rate 0.38% among 360,000; in the data active = inhibition above about 21%;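 also: 0% = vehicle only and 100% = reference blocker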
ABHD5 PLIN5 conf: ABHD5-PLIN5 interaction inhibition, confirmed | AID 651612 | biochemical ABHD5-PLIN5 interaction, luminescence | hit rate 67% among 2,200 | inhibition, % at 4 µM | shares compounds with ABHD5 PLIN5 PPI; in the data active = inhibition above about 23%;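 also: 0% = DMSO vehicle wells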
HNF4 split-luc: HNF4 split-luciferase signal hit, counter-screen; shares compounds with ABHD5 PLIN5 PPI; HNF4 dimerization, luminescence, biochemical; inhibition, % at 4 µM; hit rate 77% among 2,200; AID 651674;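 active = mean inhibition across replicate wells exceeding the computed hit threshold, cut at about 13% in these data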;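 also: light from luciferase halves that rejoin when HNF4 fusion proteins dimerize; 0% = DMSO only wells and the 100% control is not given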
rCAG binder conf: r(CAG) RNA repeat binding, confirmation. shares compounds with rCAG RNA binder. TO-PRO-1 dye displacement fluorescence. inhibition, % at 3 µM. hit rate 70% among 4,300;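 active = inhibition above a per-plate cutoff, the mean inhibition of sample wells plus 3 SD, cut at about 35% in these data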;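 also: loss of TO-PRO-1 fluorescence as compound displaces dye from 1x1 AA loop RNA; 0% = DMSO only wells and 100% = 100 µM mitoxantrone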
DNA CAG counter: DNA CAG dye complex inhibition counter-screen | shares compounds with rCAG RNA binder | d(CAG) DNA oligo TO-PRO-1 dye displacement, fluorescence | inhibition, % at 3 µM | hit rate 94% among 4,300 | AID 652068;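 active = inhibition above its plate's cutoff, the mean test-well inhibition plus 3 SD, cut at about 4.8% in these data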;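 also: 0% = DNA dye mix with DMSO and 100% = 100 µM mitoxantrone; hits displace the dye from DNA and so lower well fluorescence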
PRMT1 inh conf: PRMT1 (human) inhibition, FP confirmation | shares compounds with PRMT1 inh | recombinant His-PRMT1, activity-based probe fluorescence polarization | inhibition, % at 2.79 µM | hit rate 42% among 3,300;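 active = mean inhibition across replicates above the hit cutoff derived for the earlier primary screen, cut at about 22% in these data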
The depositor's hits bear a star; nt = not tested or not shown. Compounds with a hit are over-represented: about 3.3% of the library has one in this group of screens.

SMILES	PRMT1 inh	rCAG RNA binder	TLR4 MyD88 comp	TLR9-MyD88 block	ABHD5 PLIN5 PPI	NOD2-RIPK2 inh	ABHD5 PLIN5 conf	HNF4 split-luc	PRMT1 inh conf	others
Cc1ccc(/C=C/C(=O)N2CCN(S(=O)(=O)c3ccc(C)c(C)c3)CC2)o1	37.3*	12.9	-2.8	-3.3	43.5*	13.9	42.8*	61.7*	52.0*
O=C(CSc1ncn[nH]1)c1cccc([N+](=O)[O-])c1	31.6*	5.9	-4.8	-19.1	34.5*	10.2	-3.9	26.2*	25.0*
O=C(CSc1nnc(Nc2ccccc2)s1)NCC1CCCO1 (centres undefined)	-2.6	1.7	nt	5.6	1.8	7.5	nt	nt	nt
O=C(O)CCCN1C(=O)/C(=C/c2cn(-c3ccccc3)nc2-c2cccs2)SC1=S	0.1	63.8*	-8.4	5.8	36.6*	5.9	6.9	9.0	nt	rCAG binder conf=81.8*;DNA CAG counter=44.3*
COc1ccc(C(=O)/C=C2\Sc3ccccc3N2C)cc1	21.1	-1.2	-15.6	nt	8.1	0.2	nt	nt	nt
CC(C)C1=CC2C3C(=O)N(c4ccccc4)C(=O)C3C1C(=O)C2(C)O (centres undefined)	-2.7	1.7	nt	nt	nt	nt	nt	nt	nt
CCCCCCC[C@H](N)[C@H](O)C(=O)N(C)[C@@H](CCS(C)=O)C(=O)N[C@@H](Cc1ccc(O)cc1)C(=O)O (some centres undefined)	3.0	nt	nt	nt	nt	nt	nt	nt	nt
O=C1N(Cc2ccccc2)CC2(Br)COCOC12O (centres undefined)	89.9*	4.1	nt	0.9	38.8*	-8.2	92.6*	102.2*	90.8*
C=CCn1c(SCC(=O)NCC2CCCO2)nc2scc(-c3ccco3)c2c1=O (centres undefined)	25.8*	13.7	-12.2	2.7	34.1*	-6.2	33.9*	82.1*	5.3
C(=N\NC1=Nc2cccc3cccc1c23)/c1ccccn1	-3.1	4.5	-3.9	-1.0	5.5	2.7	nt	nt	nt
COc1cccc(NC(=O)C2C3C=CC(O3)C2C(=O)O)c1 (centres undefined)	-0.8	5.1	nt	-10.8	1.7	-6.2	nt	nt	nt
CC1(C(=O)NS(=O)(=O)c2ccccc2C(F)(F)F)CCN1C(=O)COc1ccc(Cl)cc1 (centres undefined)	1.1	22.5	nt	nt	-14.0	-0.3	nt	nt	nt
CCOC1=CC2=C(C(=O)C(Cl)=CC2=O)[C@@H]2CN(S(=O)(=O)c3ccc(C)cc3)[C@@H](c3ccccc3)[C@H]12	50.4*	72.5*	nt	nt	52.9*	0.3	103.5*	58.4*	90.9*	rCAG binder conf=56.6*;DNA CAG counter=21.4*
CCOC(=O)c1c(-c2ccc(C)o2)csc1NC(=O)CSc1nnc(C)s1	63.1*	5.4	2.1	1.8	33.3*	18.9	7.5	36.9*	15.2
O=C1C(=Cc2ccco2)CCC1=Cc1ccco1	53.4*	65.8*	nt	-4.9	37.1*	3.3	59.0*	89.0*	50.1*	rCAG binder conf=78.2*;DNA CAG counter=44.4*
Cc1ccc(/C=C2/NC(=O)N(Cc3ccccc3)C2=O)o1	66.4*	10.8	-3.0	1.7	44.1*	12.6	58.2*	68.4*	15.2
COc1cccc(/C=N\NC(=O)Cn2nnc3ccccc32)c1O	3.8	1.4	11.4	nt	1.7	-1.7	nt	nt	nt
O=C(NCCCO)c1ccc2nc(-c3ccco3)c(-c3ccco3)nc2c1	34.1*	22.4	-6.4	-1.4	25.2*	-6.5	67.1*	68.5*	44.1*
Cc1cccc(OCC(=O)Nc2ccc3c(c2)nc(CCN2CCN(c4ccccn4)CC2)n3C)c1	-1.4	-4.8	nt	6.5	6.3	9.0	nt	nt	nt
CC(C)(C)c1ccc(/C=N/N2C(=O)CSC2=S)cc1	3.5	9.3	nt	0.0	-10.6	-4.4	nt	nt	nt
CCOC(=O)c1c(-c2ccc(C)o2)csc1NC(=O)CSc1nnnn1-c1ccccc1	72.6*	5.4	12.9	-5.4	40.3*	13.0	23.3*	62.5*	3.9

Screening results as filed in PubChem.
